The values below come from PubChem BioAssay AID720648 (The Scripps Research Institute Molecular Screening Center, 2013).

The structures appear in SMILES notation. The campaign covered roughly 370,000 compounds. About 3,100 (0.84%) were called active. The full list was thinned out, with actives kept by preference. Unmarked numbers belong to inactive results.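 The calls were made as follows: active = inhibition above the mean of compounds lying between control limits plus 3 SD, set per campaign (cut at about 8.5% in these data); inactive = the rest.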

Chain of Disintegrin and metalloproteinase domain-containing protein 17 (Homo sapiens) (P78536 215-824 limits assumed): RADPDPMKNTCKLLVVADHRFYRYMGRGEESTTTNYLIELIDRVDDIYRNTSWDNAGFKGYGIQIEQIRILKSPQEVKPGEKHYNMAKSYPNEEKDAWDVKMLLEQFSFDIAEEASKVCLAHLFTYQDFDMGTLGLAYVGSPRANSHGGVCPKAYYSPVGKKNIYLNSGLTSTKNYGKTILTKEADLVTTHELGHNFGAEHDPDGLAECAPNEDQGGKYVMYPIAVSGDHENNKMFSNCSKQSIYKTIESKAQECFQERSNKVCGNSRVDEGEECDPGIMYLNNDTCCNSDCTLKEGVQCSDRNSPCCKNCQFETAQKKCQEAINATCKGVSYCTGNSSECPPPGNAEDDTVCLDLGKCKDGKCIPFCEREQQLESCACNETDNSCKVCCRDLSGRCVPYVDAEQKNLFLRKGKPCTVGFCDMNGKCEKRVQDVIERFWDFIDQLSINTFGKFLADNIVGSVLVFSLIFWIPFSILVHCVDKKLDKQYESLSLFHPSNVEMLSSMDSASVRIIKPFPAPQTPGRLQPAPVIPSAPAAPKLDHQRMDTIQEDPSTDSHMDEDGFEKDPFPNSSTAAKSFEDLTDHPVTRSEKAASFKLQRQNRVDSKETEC

The test addresses Disintegrin and metalloproteinase domain-containing protein 17 (Homo sapiens) (UniProt P78536). As to the kind of experiment: ADAM17 inhibitors, primary screen, biochemical, QFRET (AID 720648).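 Also: 0% = DMSO-only wells as the low control.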 To be noted: recombinant ADAM17, EDANS/DABCYL FRET peptide cleavage; at 6.95 µM; hits give high values.
For the molecule `CC1C(=O)N(Cc2cn(Cc3ccco3)nn2)CCS(=O)(=O)N1Cc1ccc(-c2cccc(CO)c2)cc1` (centres undefined), the inhibition (as a rule, the relative decrease from the control value, in per cent) is 0.84%.

On to `COC(CNC(=O)[C@H](Cc1ccccc1)NC1(C(=O)NC2CCCCC2)CCCCC1)OC`, for which the inhibition was -1.27%.

With `CCOC(=O)[C@]12CCCC=C1N(Cc1ccc(OC)cc1)C(=O)[C@@H]2CC(=O)N1CCOCC1`, the inhibition was -0.05%.

For the molecule `COc1cc(C2CC(=O)N3CN(Cc4ccccc4)CSC3=C2C#N)ccc1OCc1ccccc1` (centres undefined), the inhibition is 10.2% (active).

As to `C(=C\c1ccccc1)/CSc1nnc(-c2cccnc2)n1Cc1ccco1`, the inhibition was -2.99%.

On to `CCOc1ccccc1NC(=O)NC1CCCCCCC1`, for which the inhibition was 2.55%.

With `FC(F)(F)c1cccc(Cn2ccc3ccc(-c4ccc5ccn(Cc6ccccc6)c5c4)cc32)c1`, the inhibition was -14.4%.

For `CN[C@H]1C[C@H]2c3cc(N4CCOCC4)ccc3CCN2C[C@H]1[C@H](C)O`, the inhibition was -6.65%.

Take `CCC(=O)Nc1ccc2c(c1)C(=O)N(C)[C@H]1CC[C@H](CC(=O)NCCOC)O[C@@H]1CO2`: the inhibition is -1.85%.

`Cc1ccc(C2CC(c3cccc(NS(C)(=O)=O)c3)=NN2S(C)(=O)=O)cc1` (centres undefined): the inhibition was -2.2%.

For `CCc1cccc(NC(=O)COC(=O)C2CCN(c3ccc(C(F)(F)F)cn3)CC2)c1`, the inhibition is 8.96% (active).

In the case of `C=CCN1C(C(=O)OC)CN(Cc2cn(Cc3ccccc3)nn2)CCS1(=O)=O` (centres undefined), the inhibition is 1.41%.

Turning to `CC(=O)OC12CCCN(C1)/C(=C/c1ccncc1)C2` (centres undefined), the inhibition is -1.16%.

`COc1ccc(CSc2nnc(-c3cccc(C)c3)n2C)cc1`: the inhibition was -0.21%.

As for `Cc1cc(NC(=O)c2ccccc2C)no1`, the inhibition is -1.75%.

As for `COC(=O)[C@H](C(C)C)N(CCCc1cn(Cc2ccccc2)nn1)S(=O)(=O)c1ccc(F)cc1Br`, the inhibition is 2.02%.

On to `COc1cccc(CNC(=O)C2CCCN(c3nc4ccccc4o3)C2)c1OC` (centres undefined), for which the inhibition was 1.62%.

On to `COc1ccc2c(c1)CN1CN(CCc3ccccc3)S(=O)(=O)CC21` (centres undefined), for which the inhibition was -6.46%.

Consider `Cc1ccc(C)c(OCCC(=O)Nc2cccc(S(=O)(=O)N3CCCC3)c2)c1`, for which the inhibition was 1.33%.

In the case of `O=C1[C@H]2[C@@H](c3ccc(C(F)(F)F)cc3)N[C@]3(CCCN(Cc4ccc(Br)cc4)C3=O)[C@H]2C(=O)N1Cc1ccccc1`, the inhibition is 13.7% (active).

`COc1ccc(CCC(=O)OCC(=O)Nc2ccc(C)c(S(=O)(=O)N(C)C)c2)cc1`: the inhibition is 0.46%.

Take `CNC(=O)c1[nH]cnc1C(=O)N[C@@H](CC(C)C)C(=O)OCc1ccccc1`: the inhibition was 1.89%.

As to `O=C(N1CCOCC1)N1CC[C@H]2[C@H](CCCN2Cc2ccc(F)cc2)C1`, the inhibition is -3.39%.

In the case of `CN(C(=O)c1cccc(NC(=O)Cc2cccc([N+](=O)[O-])c2)c1)C1CCCCC1`, the inhibition was 10.3% (active).

For `O=C(CSc1nc2ccccc2s1)NN=Cc1ccc(O)cc1O`, the inhibition is 3.8%.

Regarding `O=C(Nc1cc(F)cc(F)c1)OC1CCC12CCC(c1ccccc1)CC2` (centres undefined), the inhibition is 3.79%.

With `COc1ccc(F)cc1S(=O)(=O)N1CCCCC1`, the inhibition is -4.65%.

In the case of `CCOc1ccc(OCC)c(-c2c(=O)n(OCc3ccc(Cl)cc3)c3ccccc3[n+]2[O-])c1`, the inhibition is 9.36% (active).

In the case of `CCC(c1ccc(NC(=O)OC(C)(C)C)cc1)c1cc(OC)cc(OC)c1` (centres undefined), the inhibition was 3.59%.

Consider `COC(=O)c1cccc(NS(C)(=O)=O)c1`, for which the inhibition is -1.45%.

In the case of `CCCCCN1CCCCC(NC(=O)C(C)CCC)C1=O` (centres undefined), the inhibition is -3.79%.

Consider `COc1ccnc(C(=O)N2CCC(Oc3cccnc3)CC2)c1`, for which the inhibition was 1.66%.

With `CCCC1CCC2(CCCN2CCOC(=O)NCc2ccccc2)CC1` (centres undefined), the inhibition is -6.91%.

Turning to `C[C@@H](NC(=O)c1ccccc1OCC(=O)Nc1ccc(I)cc1)C(=O)N(C)Cc1ccccc1`, the inhibition was 2.09%.

In the case of `Nn1c(SCC(=O)Nc2ccc(S(N)(=O)=O)cc2)nnc1-c1n[nH]c2c1CCC2`, the inhibition is -1.11%.

For `C=C1C(C(C)C)N(C)C2=NC(c3ccccc3)CC(=O)N12` (centres undefined), the inhibition is -5.62%.

In the case of `COc1cccc(CNC(C)C(=O)Nc2ccc(S(=O)(=O)N3CCCC3)cc2)c1` (centres undefined), the inhibition was -0.82%.

In the case of `CCCN(CC(=O)NC(=O)NC1CCCCC1)CC(=O)Nc1cc(Cl)ccc1Cl`, the inhibition is 9.13% (active).

In the case of `COc1cc(/C=C/C(=O)n2cnc3ccccc32)cc(OC)c1OC`, the inhibition was -11.9%.

Take `CCOc1ccc(-n2c(SCC(=O)Nc3cc(C)c(NC(=O)c4ccccc4)cc3OC)nnc2-c2cccs2)cc1`: the inhibition was 10.6% (active).

As to `C=CCN1C(=O)[C@@H](CC(=O)N2CCN(C(=O)OCC)CC2)[C@]2(C(=O)OCC)CCCCC/C=C/12`, the inhibition is -4.2%.

For the molecule `O=C(CSc1ccccc1)Nc1cc(Cl)ccc1Oc1ccccc1`, the inhibition was 2.94%.

For the molecule `CCCC[C@H]1C2CC(OC(=O)NCc3ccccc3)C(C2)[C@H]2CCCCN21` (some centres undefined), the inhibition is -10.2%.

For the molecule `COCCCNC(=O)C[C@H]1C[C@@]2(C(=O)OC)C(=C[C@H](C(C)(C)C)O[C@@H]2C)N(Cc2ccc(Cl)cc2Cl)C1=O`, the inhibition is 3.29%.

As to `CCOC(=O)c1cccc(NC(=O)CCn2nnc3ccccc32)c1`, the inhibition was -1.7%.

In the case of `COc1ccc(NC(=O)COC(=O)CNC(=O)C2CCCCC2)cc1`, the inhibition is -0.83%.

Take `CC(=O)N1CCc2cc(S(=O)(=O)NCCC(=O)N3CCCC3)ccc21`: the inhibition was -3.27%.

In the case of `Cc1cc(C)c(C#N)c(SCc2ccc3c(c2)OCO3)n1`, the inhibition was -0.68%.

Take `O=C(Nc1ccc(Br)cc1)OCCN1C(=O)CCC12CCC(c1ccccc1)CC2` (centres undefined): the inhibition is -0.94%.

Regarding `CCCCn1ccnc1C(=O)c1cccc(S(=O)(=O)N2c3ccccc3CC2C)c1` (centres undefined), the inhibition was 11.1% (active).

Turning to `O=C1NC(=O)C(c2ccc(Cl)cc2)N1` (centres undefined), the inhibition was 35.4% (active).

Take `CC(=O)C1(C(=O)Nc2nccs2)CC(c2ccccc2C(F)(F)F)=NO1` (centres undefined): the inhibition was -1.77%.

As for `Cc1ccc(Cn2cc(CN3[C@@H](CC(C)C)COc4ccc(Cl)cc4S3(=O)=O)nn2)cc1`, the inhibition is -0.49%.

As to `CCCCOCCCNC(=O)C[C@H]1C[C@@]2(C(=O)OC)C(=C[C@H](COCc3ccccc3)O[C@@H]2C)N(Cc2cccc3ccccc23)C1=O`, the inhibition is 6.38%.

As to `C[C@@H]1ON(C)[C@H]2C[C@H]3c4[nH]c5cccc(-c6ccc7c(c6)OCO7)c5c4CCN3C[C@@H]12`, the inhibition was -16.2%.

As to `O=C1/C(=C\c2ccsc2)NC(=S)N1c1ccccc1`, the inhibition was 9.7% (active).

For `O=C(Nc1ccc(C(=O)NCc2ccccc2Cl)cc1)C1=CSCCO1`, the inhibition is 10.3% (active).

With `Cc1ccc(Cn2nnc3c(=O)[nH]c(C4CCN(S(=O)(=O)/C=C/c5ccccc5)CC4)nc32)cc1`, the inhibition was 8.9% (active).

As to `COc1ccc(C#CCNCc2ccc(OC)cc2OC)cc1`, the inhibition is -5.67%.

For `COCCNC(=O)C(c1ccc(C)o1)N(Cc1ccccc1)C(=O)Cn1nnc2ccccc21` (centres undefined), the inhibition is 9.14% (active).

Take `O=C1CC(c2ccc3c(c2)OCO3)N=C2N(CC3CC3)C/C(=C/c3ccccc3)N12` (centres undefined): the inhibition was -2.87%.

Turning to `CC(C)N1CCCCC(NC(=O)C(C)(C)C)C1=O` (centres undefined), the inhibition was -2.39%.

As for `CC(C)C(=O)Nc1cccc(NC(=S)NC(=O)C(c2ccccc2)c2ccccc2)c1`, the inhibition was 9.39% (active).

Regarding `CCC(C)(C)NC(=O)C(c1cccn1C)N(Cc1ccc(C)cc1)C(=O)Cn1nnc2ccccc21` (centres undefined), the inhibition was 0.71%.

As for `CC(C)CNC(=O)OCc1cn(Cc2ccc(F)cc2)nn1`, the inhibition is 3.83%.

`O=C(CSCc1ccc(Br)cc1)Nc1ccc(S(=O)(=O)N2CCCCCC2)cc1`: the inhibition was 12.9% (active).

On to `Cc1ccc(-n2c(SCC(=O)Nc3ccc(S(=O)(=O)Nc4nccs4)cc3)nnc2-c2ccncc2)cc1`, for which the inhibition is -0.27%.

For the molecule `S=C(NCc1ccc(Cl)cc1)NC12CC3CC(CC(C3)C1)C2`, the inhibition was 14.9% (active).

Take `COC(=O)C[C@@H]1CC[C@@H]2[C@@H](COc3ccc(NC(=O)Nc4ccc(F)c(F)c4)cc3C(=O)N2C)O1`: the inhibition was 1.31%.

As to `COC(=O)[C@H](C(C)C)N(CCc1cn(Cc2ccccc2)nn1)S(=O)(=O)c1ccc(F)cc1Br`, the inhibition is -0.43%.

Consider `CSCCC(NC(=O)COc1ccccc1)C(=O)N1CCN(c2cccc(C(F)(F)F)c2)CC1` (centres undefined), for which the inhibition was 0.72%.

Take `CC1C(=O)N(Cc2cn(CC3CCCCC3)nn2)CCS(=O)(=O)N1Cc1ccc(-c2cccc(N(C)C)c2)cc1` (centres undefined): the inhibition is -2.56%.

Consider `COc1cccc(N(C)C(=O)[C@@H](C)[C@@H](O)c2ccc3ccccc3c2)c1`, for which the inhibition is -0.07%.

For the molecule `CC[C@@H](CCC(=O)N(c1ccccc1)c1ccccc1)C1CC1`, the inhibition is -3.63%.
